The text below walks through data of paper PMC7819943, “Rice protein-binding microarrays: a tool to detect cis-acting elements near promoter regions in rice”.

In all, about 35,000 sequences were measured (“fluorescence intensity (a.u.)”: median about 10,000, highest 2% from about 52,000 on). The entries come from a sample that favours the highest values as a whole.

For this experiment, the target named is T1, OsWOX13 (Oryza sativa, UniProt Q5QMM3 1-267).
T1 sequence: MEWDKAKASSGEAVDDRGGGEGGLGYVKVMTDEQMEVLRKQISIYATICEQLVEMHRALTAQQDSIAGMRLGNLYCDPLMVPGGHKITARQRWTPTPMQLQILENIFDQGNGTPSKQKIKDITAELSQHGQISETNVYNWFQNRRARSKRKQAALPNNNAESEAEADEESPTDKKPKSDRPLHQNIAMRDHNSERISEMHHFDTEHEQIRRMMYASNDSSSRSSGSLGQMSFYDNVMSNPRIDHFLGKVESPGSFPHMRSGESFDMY
The experiment can be described thus: protein-binding microarray (RPBM); PBS, 2% BSA, 51.3 ng/ul salmon testes DNA, 50 uM zinc acetate, 200 nM TF, 25 C, 1 h; high values mean tight binding. The note with it: protein: recombinant; tags: N-terminal polyhistidine and DsRed monomer fusion (pET32a); label: CyDye5-dUTP incorporated in the synthesized complementary strand; 3' TTTTT single-stranded linker to array surface; dsDNA, one strand shown. An outline of the steps:
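An Axon 4000B scanner gave the binding signal as per-feature fluorescence intensity in arbitrary units. This followed washing of a custom Agilent array that had been incubated for 1 h at 25 °C with 200 nM protein in PBS, 2% BSA, salmon testes DNA and 50 µM zinc acetate. The proteins were transcription factors fused at the N-terminus to polyhistidine and DsRed, expressed in E. coli BL21-CodonPlus and purified on Ni–NTA.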
Turning to “ATCAATTCAAATTTAAATTTTGATGAAACTCTTCGAAATCCGGAGTCACCTAGTGCAG”, the binding signal was 14400 fluorescence intensity (a.u.). Next, “CACCATTGCATGATTGCATCTGCATCACTGCATGCCAACGCGGAGTCACCTAGTGCAG”: 5680 fluorescence intensity (a.u.); “ACTAATTGACTACTCCCTGAATTTAAAGTTGATGGTCAGTCGGAGTCACCTAGTGCAG”: 61100 fluorescence intensity (a.u.). Next, “GGGAGTAATTGAATATGCCTTTTGGGCTGCCATCTGCCCACGGAGTCACCTAGTGCAG”: 26800 fluorescence intensity (a.u.); “TTTCTTAATTGTATTTCTATATGGACTTGATACCCTTCTTCGGAGTCACCTAGTGCAG”: 18900 fluorescence intensity (a.u.); “CAGAATGATTGTGCTTAATTGTAAAATTGATTTTAGGATTCGGAGTCACCTAGTGCAG”: 61100 fluorescence intensity (a.u.). Next, “TCATGTAATTGTTGATAAGAGTGTCAGAATTCAGATAGTGCGGAGTCACCTAGTGCAG”: 13500 fluorescence intensity (a.u.); “TTTAATTAAATTTAACATTAAATATATTTTGACTATTTGTCGGAGTCACCTAGTGCAG”: 53000 fluorescence intensity (a.u.); “GGTTCCACTATCAATCTTAGACAGTATAAACAGGTCAACACGGAGTCACCTAGTGCAG”: 5380 fluorescence intensity (a.u.). In the case of “ATCGTAGTGTAATTACACTGTAACTTATATGTAATTACACCGGAGTCACCTAGTGCAG”, the binding signal was 12100 fluorescence intensity (a.u.). “TATGATTATCACAAGTAATATATAAATTATTAGTCAAGTTCGGAGTCACCTAGTGCAG”: the binding signal is 33600 fluorescence intensity (a.u.).

“AATTAATTATCATCATTACCGCAAATTCTCAAAAGTCAGGCGGAGTCACCTAGTGCAG”: the binding signal is 41200 fluorescence intensity (a.u.). The result for “CAAATTAACTGGAAATTTTGAAGCATCCATGTTCTGTGAGCGGAGTCACCTAGTGCAG” reads 46600 fluorescence intensity (a.u.); that for “AAAGATAATTGAAAAGTAAACTTGTTGACAGACGGAATCCCGGAGTCACCTAGTGCAG”, 30400 fluorescence intensity (a.u.). As to “TAATGGTTTTCAGACAAATGGATAATTAAGCTGATAGCGACGGAGTCACCTAGTGCAG”, the binding signal is 65400 fluorescence intensity (a.u.). As to “ATTATTGATTTGATGAAACTAATTTAGTATTATAAATATTCGGAGTCACCTAGTGCAG”, the binding signal is 34600 fluorescence intensity (a.u.). “ACTCCTGACTTGATTGGCAGTGAGTTGCTCATCTGCCTAGCGGAGTCACCTAGTGCAG”: the binding signal was 40300 fluorescence intensity (a.u.). For the sequence “TAATATTTAATTTCTATCAACATCTGACTACTTAATATTGCGGAGTCACCTAGTGCAG”, the binding signal was 7790 fluorescence intensity (a.u.).

Regarding “CCATCTGCTGATAGATTTTCTATTGCCAAATCTTACACCTCGGAGTCACCTAGTGCAG”, the binding signal is 5710 fluorescence intensity (a.u.).

Turning to “TGTAATTATAATTTATTTTGTGATGAGTTGTTTTATCACTCGGAGTCACCTAGTGCAG”, the binding signal was 55800 fluorescence intensity (a.u.).

Consider “ACTGATTTGTTTTATTGTTTTGATTTTAATCCTCTCAATTCGGAGTCACCTAGTGCAG”, for which the binding signal is 38800 fluorescence intensity (a.u.).

As to “ATGATTACTAAAACTGTACTTAAAGGCAATGGTTTCTGTACGGAGTCACCTAGTGCAG”, the binding signal was 13900 fluorescence intensity (a.u.). The result for “TGTAACTATTATATAAATTGGCTATTAAGTTTGACTATAGCGGAGTCACCTAGTGCAG” reads 17800 fluorescence intensity (a.u.); that for “CCAAATGATATAATCATGGCACATGGAGTACTGCTTAAGACGGAGTCACCTAGTGCAG”, 9170 fluorescence intensity (a.u.). With “TGAGCTATTAGATTGGTTATAGATGAATTGAAGTTAGTAGCGGAGTCACCTAGTGCAG”, the binding signal was 14100 fluorescence intensity (a.u.). Next, “AGTAATTATTAATTATTTTCCTATCATTTGATTTATTGTTCGGAGTCACCTAGTGCAG”: 35700 fluorescence intensity (a.u.); “AATTGATTTACAATACTTCCTCCGTTTCACAATATAAGTGCGGAGTCACCTAGTGCAG”: 24700 fluorescence intensity (a.u.). “CCTGATTGGTTGTATTGCTTGAAGTAGACTATTGAGATTGCGGAGTCACCTAGTGCAG”: the binding signal was 60200 fluorescence intensity (a.u.).

For “ATGCCTGATTGGAAATCTACTATTACTATTCATGATACCGCGGAGTCACCTAGTGCAG”, the binding signal was 58500 fluorescence intensity (a.u.).
